Results reported in PubChem BioAssay AID1259422 (The Scripps Research Institute Molecular Screening Center, 2018).
Values joined by “and” are separate entries in the source; they are usually repeats but may differ in a detail not shown here. Equal entries are not always repeated. Out of some 640,000 compounds screened, about 9,300 (1.5%) were called active. Rule as the data show it: active = inhibition above about 32%; inactive = the rest. The entries come from a sample that favours actives as a whole.

experiment: TEAD-YAP interaction inhibition, primary screen, TEAD-YAP interaction inhibitor project, luminescence, HEK-TIYL cells (AID 1259422); conditions: TEAD-Gal4/YAP UAS-luciferase luminescence, at 9.12 µM, stronger effect = higher value;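 also: 0% = median of test compound wells and 100% = reference inhibitor wells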

Q: For COc1ccc(C(=O)Nc2c3c(nn2-c2ccc(F)cc2)CS(=O)C3)c(OC)c1 (configuration not stated), which inhibition is on record?
A: Its inhibition is 0.99% (inactive).

Q: With CCOC(=O)CC(=O)CSc1nc2c(sc(=S)n2-c2ccc(Cl)c(C)c2)c(=O)n1-c1ccccc1OC as the molecule, how does the inhibition read?
A: Its inhibition is 0.42% (inactive).

Q: Which inhibition does the source give for COc1cc(Nc2nc(-c3ccc(OC)c(OC)c3)nc3ccccc23)cc(OC)c1 here?
A: The inhibition was 43% (active).

Q: Which inhibition does the source give for COc1ccccc1Nc1nc(-c2ccc(Cl)cc2)cs1 here?
A: Its inhibition is -12% (inactive).

Q: Which inhibition does the source give for Nc1nc(Cn2c(-c3nonc3N)nc3ccccc32)nc(N2CCCCC2)n1 here?
A: Its inhibition is 5.35% (inactive).

Q: With c1ccc(-n2cnc3c(NCc4nc5ccccc5[nH]4)nc(Nc4nccc5ccccc45)nc32)cc1 as the molecule, how does the inhibition read?
A: Its inhibition is 7.74% (inactive).

Q: With CC(NC(=O)C(C)(C)C)c1ccc(Br)cc1 (configuration not stated) as the molecule, how does the inhibition read?
A: The inhibition was 8.71% (inactive).

Q: With COc1ccccc1NC(=O)Nc1nnc(CSCc2ccc(F)cc2)s1 as the molecule, how does the inhibition read?
A: The inhibition was 11.6% (inactive).

Q: For Cc1cccc(N2CCN(C(=O)Cn3ncc4c(=O)oc5ccccc5c43)CC2)c1C, which inhibition is on record?
A: Its inhibition is 63% (active).

Q: For CC1=Nc2cc(C(=O)O)ccc2Sc2ccccc21, which inhibition is on record?
A: Its inhibition is -2.24% (inactive).

Q: With N#Cc1c(-n2ncnc2-c2ccc3c(c2)OCO3)sc2c1CCCC2 as the molecule, how does the inhibition read?
A: Its inhibition is -2.41% (inactive).

Q: Which inhibition does the source give for CCOc1ccc(-c2cc(C(=O)N/N=C/c3c[nH]c4ccccc34)[nH]n2)cc1 here?
A: The inhibition was 55.9% (active).

Q: Which inhibition does the source give for CCOC(=O)Cn1c(=O)c2c(nc3n2CC(C)CN3c2ccccc2C)n(C)c1=O (configuration not stated) here?
A: Its inhibition is 2.64% (inactive).

Q: With CSc1cccc(NC(=O)c2ncn[nH]2)c1 as the molecule, how does the inhibition read?
A: The inhibition was 4.68% (inactive).

Q: Which inhibition does the source give for COc1ccc(NC(=O)C(C)Oc2cc(C)cc(C)c2)cc1 (configuration not stated) here?
A: The inhibition was 15.9% (inactive).

Q: With COc1cccc(/C=N/Nc2nc(=O)[nH]nc2C)c1OC as the molecule, how does the inhibition read?
A: The inhibition was -7.82% (inactive).

Q: With CCC(=O)Nc1ccccc1-c1nnn(CC(=O)Nc2ccc(CC)cc2)n1 as the molecule, how does the inhibition read?
A: The inhibition was 12.7% (inactive).

Q: Which inhibition does the source give for O=c1oc2ccccc2cc1-c1ccc(Cl)cc1 here?
A: The inhibition was -27% (inactive).

Q: For O=C(Nc1ccccc1F)c1oc2cccnc2c1NC(=O)C1CC1, which inhibition is on record?
A: The inhibition was 2.6% (inactive).

Q: For Cc1ccc(Nc2cc(C(=O)O)c3ccccc3n2)cc1, which inhibition is on record?
A: The inhibition was -9.91% (inactive).

Q: With O=C(Nc1ccc(F)c(F)c1)c1ccc(N2CC3CC(C2)c2cccc(=O)n2C3)c(NC(=O)c2cccc(C(F)(F)F)c2)c1 (configuration not stated) as the molecule, how does the inhibition read?
A: The inhibition was -14.9% (inactive).

Q: For COc1ccccc1NC(=O)Cn1cnc2sc(C(=O)Nc3ccc(F)cc3Cl)c(C)c2c1=O, which inhibition is on record?
A: Its inhibition is 10.1% (inactive).

Q: For Cc1cccc(NC(c2ccc3c(c2)OCO3)c2ccc3ccc(C)nc3c2O)n1 (configuration not stated), which inhibition is on record?
A: Its inhibition is 15.8% (inactive).

Q: Which inhibition does the source give for COc1cccc(NC(=O)Cn2c(=O)c(C(F)(F)F)nc3ccccc32)c1 here?
A: The inhibition was 5.63% (inactive).

Q: With CCC(=O)C1=C(c2ccc(Cl)cc2)N(C(=O)CC)n2cnnc2S1 as the molecule, how does the inhibition read?
A: The inhibition was 15.1% (inactive).

Q: With COc1ccc(-c2cc(C(=O)Nc3ccccc3)c3ccccc3n2)cc1 as the molecule, how does the inhibition read?
A: The inhibition was -2.31% (inactive).

Q: Which inhibition does the source give for COc1ccc(Nc2nc(C)nc3sc(C)cc23)c(OC)c1 here?
A: Its inhibition is 46% (active).

Q: Which inhibition does the source give for CCC/C=N/NC(=O)c1cc(OC)c(OC)c(OC)c1 here?
A: Its inhibition is 59.2% (active).

Q: Which inhibition does the source give for COC(CNc1cc(-c2ccc(F)cc2)nc(-c2ccccn2)n1)OC here?
A: The inhibition was 42.7% (active).

Q: With CCCCNc1cc(-c2cccc(OC)c2)ncn1 as the molecule, how does the inhibition read?
A: The inhibition was 64.6% (active).

Q: Which inhibition does the source give for COC(=O)c1nnn(CC(=O)Nc2ccc3c(c2)OCCO3)c1C(=O)OC here?
A: Its inhibition is 9.22% (inactive).

Q: Which inhibition does the source give for O=C(C1CC=CCC1)N1CCn2cnnc2C1 (configuration not stated) here?
A: The inhibition was 1.34% (inactive).

Q: With C=CCn1c(C)cc(C2=NNC(=NCC)SC2)c1C as the molecule, how does the inhibition read?
A: Its inhibition is 99.6% (active).

Q: With Cc1nc(N2CCN(c3ccccn3)CC2)c2c(C)c(C(=O)NCCN3CCOCC3)sc2n1 as the molecule, how does the inhibition read?
A: The inhibition was 14.5% (inactive).

Q: With Cc1cc(NC(=O)c2c(F)cccc2Cl)ccc1N1CCCCC1=O as the molecule, how does the inhibition read?
A: The inhibition was -2.91% (inactive).

Q: With CCN(Cc1ccccc1)Cc1ccc([N+](=O)[O-])cc1 as the molecule, how does the inhibition read?
A: The inhibition was 10.2% (inactive).

Q: For CCOC(=O)C1=C(C)NC2=C(C(=O)CC(c3ccccc3)C2)C1c1ccccn1 (configuration not stated), which inhibition is on record?
A: Its inhibition is 11.1% (inactive) and 10.6% (inactive).

Q: For C=CCn1c(=O)c(C(=O)Nc2cccc(Cl)c2)c(O)c2ccccc21, which inhibition is on record?
A: The inhibition was 3.7% (inactive).

Q: With Fc1cnc(Nc2ccc(Cn3ccnc3)cc2)nc1-c1cccc(N2CCOCC2)c1 as the molecule, how does the inhibition read?
A: The inhibition was 84.8% (active).

Q: For CCCOCCOC(=O)c1[nH]c2c(c1C)C(=O)CC(c1ccc(OC)cc1)C2 (configuration not stated), which inhibition is on record?
A: Its inhibition is -2.72% (inactive).

Q: Which inhibition does the source give for COc1cc(Br)cc(/C=N\NC(=O)c2ccc(C)nc2)c1O here?
A: The inhibition was 35.4% (active).

Q: For COc1ccc(C(=O)N/C(=C/c2ccc([N+](=O)[O-])cc2)C(=O)Nc2cc(Cl)cc(Cl)c2)c(Cl)c1, which inhibition is on record?
A: Its inhibition is -19% (inactive).

Q: With C=C(C)C1C=C(C)/C(=N/NC(=O)c2ccc(N3CCCC3=O)cc2)CC1 (configuration not stated) as the molecule, how does the inhibition read?
A: Its inhibition is 0.92% (inactive).

Q: Which inhibition does the source give for Cc1cc(C)nc(NS(=O)(=O)c2ccc(NC(=O)/C=C/c3ccc(F)cc3)cc2)n1 here?
A: Its inhibition is -8.5% (inactive).

Q: For Nc1nc(NCc2cccnc2)nc2c1ncn2-c1ccsc1, which inhibition is on record?
A: Its inhibition is -5.56% (inactive).

Q: With N#Cc1ccccc1N=c1oc2ccccc2cc1-c1nc2ccccc2[nH]1 as the molecule, how does the inhibition read?
A: Its inhibition is -44.7% (inactive).

Q: For CC(=O)Oc1cccc(N2C(=O)c3ccc(-c4nc5ccccc5o4)cc3C2=O)c1, which inhibition is on record?
A: The inhibition was -6.42% (inactive).

Q: Which inhibition does the source give for CCn1c(N2CCC(C(=O)NCCc3ccc(O)cc3)CC2)nc2ccccc21 here?
A: The inhibition was 4.47% (inactive).

Q: Which inhibition does the source give for O=C(c1n[nH]c(=O)c2ccccc12)N1CCN(Cc2ccccc2)CC1 here?
A: Its inhibition is -7.02% (inactive).

Q: For Cn1cc(-c2cc(Nc3ccc(N4CCOCC4)cn3)ncc2Cl)cn1, which inhibition is on record?
A: The inhibition was 38.9% (active).

Q: For CCc1cc2c(C)cc(=O)oc2cc1OCC(=O)NCc1ccco1, which inhibition is on record?
A: The inhibition was 42.8% (active).

Q: With CCOC(=O)c1c(NC(=O)c2cccc(C)c2)sc2c1CCC2 as the molecule, how does the inhibition read?
A: Its inhibition is 1.21% (inactive).

Q: For Cc1c(C(=O)NCC2CCCO2)sc2ncn(Cc3ccccc3F)c(=O)c12 (configuration not stated), which inhibition is on record?
A: Its inhibition is 2.38% (inactive).

Q: For COc1ccc2c(c1)CC(C(=O)Nc1ccc(-c3ccncc3)cc1OC(C)CN(C)C)CO2 (configuration not stated), which inhibition is on record?
A: Its inhibition is -0.11% (inactive).

Q: Which inhibition does the source give for CCCOC(=O)C1=C(C)NC2=C(C(=O)CC(C)(C)C2)C1c1cccs1 (configuration not stated) here?
A: Its inhibition is -1.04% (inactive) and 6.64% (inactive).

Q: Which inhibition does the source give for COC(=O)c1c(C)[nH]c(C(=O)/C(C#N)=C/c2cccnc2)c1C here?
A: The inhibition was -3.19% (inactive).

Q: Which inhibition does the source give for CNC(=O)c1ccccc1Nc1ccnc(Nc2ccc(N3CCOCC3)cc2)c1 here?
A: Its inhibition is 8.21% (inactive).
